According to the supplement of paper PMC12350171:
Structures can show the parent of a compound that is named as a salt. Unmarked numbers belong to inactive results.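 How the source made its calls: active = AUC significantly below DMSO controls by Student t-fit with adjusted P under 0.01; inactive = not significantly reduced.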

The compounds below were run on Haemophilus parainfluenzae (assay: growth AUC normalised to DMSO control (fraction of control); higher = less growth inhibition, active = hit call of the paper). Settings: 20 µM.
Outline: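 Pathogens were passaged twice under anaerobic conditions, then inoculated into pre-reduced mGAM plates at a starting OD578 of 0.01, with compound at 20 μM and 1% DMSO, and sealed with breathable membranes. For Haemophilus parainfluenzae, the medium was supplemented with hemin and NAD. OD578 was read every hour for 24 h in three biological replicates. Growth-curve AUC was calculated by the trapezoidal rule up to the exponential-to-stationary transition and normalised to DMSO controls on the same plate.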

Compared with `CC(=O)OCC(=O)[C@@]12OC3(CCCC3)O[C@@H]1C[C@H]1[C@@H]3CCC4=CC(=O)C=C[C@]4(C)[C@@]3(F)[C@@H](O)C[C@@]12C` [Amcinonide], `O=C1CC2(CCCC2)CC(=O)N1CCCCN1CCN(c2ncccn2)CC1` [Buspirone hydrochloride] is higher in “growth AUC normalised to DMSO control” value: 1.03 for the first, 1.09 for the second.

First: CC(=O)Nc1nnc(S(N)(=O)=O)s1 [Acetazolamide]
Second: NC(=O)NC1NC(=O)NC1=O (centres undefined) [Allantoin]
The “growth AUC normalised to DMSO control” value of the first is lower: 0.959 for the first, 0.974 for the second.

First: CC(=O)Oc1ccccc1C(=O)Oc1ccccc1C(=O)O [Acetylsalicylsalicylic acid]
Second: CN1CCOC(c2ccccc2)c2ccccc2C1 (centres undefined) [Nefopam hydrochloride]
The “growth AUC normalised to DMSO control” value of the first is lower: 0.885 for the first, 1 for the second.

Going from `Cc1cc(NS(=O)(=O)c2ccc(N)cc2)no1` [Sulfamethoxazole] to `Cc1cccc(Nc2ccncc2S(=O)(=O)NC(=O)NC(C)C)c1` [Torsemide], the “growth AUC normalised to DMSO control” value falls from 1.01 to 0.978.

Going from `NNC(=O)c1ccncc1` [Isoniazid] to `CNNCc1ccc(C(=O)NC(C)C)cc1` [Procarbazine hydrochloride], the “growth AUC normalised to DMSO control” value falls from 1.09 to 0.995.

First: CCCCOc1ccc(C(=O)CCN2CCCCC2)cc1 [Dyclonine hydrochloride]
Second: OC(CCN1CCCCC1)(c1ccccc1)C1CCCCC1 (centres undefined) [Trihexyphenidyl-D,L hydrochloride]
The “growth AUC normalised to DMSO control” value of the first is lower: 0.921 for the first, 1.01 for the second.

Going from `NC(CO)C(=O)NNCc1ccc(O)c(O)c1O` (centres undefined) [Benserazide hydrochloride] to `CCN(CC)C(=O)/C(C#N)=C/c1cc(O)c(O)c([N+](=O)[O-])c1` [Entacapone], the “growth AUC normalised to DMSO control” value rises from 1.05 to 1.06.

Compared with `CC(C)(Oc1ccc(CCNC(=O)c2ccc(Cl)cc2)cc1)C(=O)O` [Bezafibrate], `COCCc1ccc(OCC(O)CNC(C)C)cc1` (stereo not drawn) [Metoprolol-(+)-tartrate salt] is lower in “growth AUC normalised to DMSO control” value: 0.984 for the first, 0.952 for the second.

First: Cc1onc(-c2c(F)cccc2Cl)c1C(=O)N[C@@H]1C(=O)N2[C@@H]1SC(C)(C)[C@@H]2C(=O)O [Flucloxacillin sodium]
Second: COCCOC(=O)C1=C(C)NC(C)=C(C(=O)OC(C)C)C1c1cccc([N+](=O)[O-])c1 (centres undefined) [Nimodipine]
The “growth AUC normalised to DMSO control” value of the first is lower: 0.944 for the first, 0.959 for the second.

Compared with `CC(C)NC[C@H](O)COc1cccc2ccccc12` [(S)-(-)-Propranolol hydrochloride], `COc1ccccc1OCCNCC(O)COc1cccc2[nH]c3ccccc3c12` (centres undefined) [Carvedilol] is lower in “growth AUC normalised to DMSO control” value: 1.03 for the first, 0.963 for the second.

Compared with `C[N+](C)(CCOc1ccccc1)Cc1ccccc1.O=C([O-])c1cc2ccccc2cc1O` [Bephenium hydroxynaphthoate], `CN(c1nccc(=O)[nH]1)C1CCN(c2nc3ccccc3n2Cc2ccc(F)cc2)CC1` [Mizolastine] is higher in “growth AUC normalised to DMSO control” value: 1.04 for the first, 1.11 for the second.

First: Cc1c(N)c(=O)n(-c2ccccc2)n1C [Ampyrone]
Second: CCOC(=O)NNc1nncc2ccccc12 [Todralazine hydrochloride]
The “growth AUC normalised to DMSO control” value of the first is lower: 1 for the first, 1.01 for the second.

Compared with `CCOc1ccc(NC(C)=O)cc1` [Phenacetin], `O=C(c1ccc(F)cc1)C1CCN(CCn2c(=O)[nH]c3ccccc3c2=O)CC1` [Ketanserin tartrate hydrate] is higher in “growth AUC normalised to DMSO control” value: 0.924 for the first, 0.928 for the second.

Compared with `Cc1ccc2c(c1)c1c3n2CCNC3CCC1` (centres undefined) [Pirlindole mesylate], `O=C1CCc2cc(OCCCCc3nnnn3C3CCCCC3)ccc2N1` [Cilostazol] is higher in “growth AUC normalised to DMSO control” value: 0.995 for the first, 1.26 for the second.

First: COc1cc([C@@H]2c3cc4c(cc3[C@@H](O[C@@H]3O[C@@H]5CO[C@@H](C)O[C@H]5[C@H](O)[C@H]3O)[C@H]3COC(=O)[C@H]23)OCO4)cc(OC)c1O [Etoposide]
Second: CNC(=O)c1c(I)c(C(=O)NCC(=O)Nc2c(I)c(C(=O)O)c(I)c(C(=O)NCCO)c2I)c(I)c(N(C)C(C)=O)c1I [Ioxaglic acid]
The “growth AUC normalised to DMSO control” value of the first is higher: 1.03 for the first, 0.921 for the second.

Compared with `CN(C)c1nc(N(C)C)nc(N(C)C)n1` [Altretamine], `S=c1[nH]cnc2nc[nH]c12` [Mercaptopurine] is lower in “growth AUC normalised to DMSO control” value: 1.05 for the first, 0.997 for the second.

In the case of `CC1=Nc2ccc(Cl)cc2S(=O)(=O)N1` [Diazoxide], the “growth AUC normalised to DMSO control” value is reported as 1.05.

In the case of `CN1CCN(c2c(F)cc3c(=O)c(C(=O)O)cn(CCF)c3c2F)CC1` [Fleroxacin], the “growth AUC normalised to DMSO control” value is reported as 0.0399 (active).
With `CC(=O)Oc1cccc2c1C(=O)c1c(OC(C)=O)cc(C(=O)O)cc1C2=O` [Diacerein] the “growth AUC normalised to DMSO control” value was 0.779 (active).
`CC(=O)OCC1=C(C(=O)O)N2C(=O)[C@@H](NC(=O)Cc3cccs3)[C@H]2SC1` [Cephalothin sodium salt] was tested, and the “growth AUC normalised to DMSO control” value was 0.0326 (active).
`CO[C@H]1/C=C/O[C@@]2(C)Oc3c(C)c(O)c4c(O)c(c(/C=N/N5CCN(C6CCCC6)CC5)c(O)c4c3C2=O)NC(=O)/C(C)=C\C=C\[C@H](C)[C@H](O)[C@@H](C)[C@@H](O)[C@@H](C)[C@H](OC(C)=O)[C@@H]1C` [Rifapentine] was tested, and the “growth AUC normalised to DMSO control” value was 0.0302 (active).
In the case of `CN(C)CCn1nnnc1SCC1=C(C(=O)O)N2C(=O)[C@@H](NC(=O)Cc3csc(N)n3)[C@H]2SC1` [Cefotiam hydrochloride], the “growth AUC normalised to DMSO control” value is reported as 0.0401 (active).
`CN[C@@H]1[C@H](O[C@H]2[C@H](O[C@H]3[C@H](O)[C@@H](O)[C@H](NC(=N)N)[C@@H](O)[C@@H]3NC(=N)N)O[C@@H](C)[C@]2(O)CO)O[C@@H](CO)[C@H](O)[C@H]1O` [Dihydrostreptomycin sulfate] was tested, and the “growth AUC normalised to DMSO control” value was 0.0409 (active).
